An excerpt weighted towards active compounds, which were near 0.9% of everything screened.
TDP1 block = TDP1 (human) enzyme inhibition; hit rate 0.28% among 350,000; Potency, µM (top dose mostly 130 µM), usual class: inhibitors; recombinant TDP1, AlphaScreen DNA substrate cleavage; also: nearly all actives have a fitted effect of over 40% in size
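Here, a 5' biotin and 3' phosphotyrosine-FITC DNA oligonucleotide reports Tdp1 activity: intact substrate bridges AlphaScreen beads, while cleavage leaves a 3' phosphate and drops signal. All incubations at room temperature.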
RECQ1 helicase = RECQ1 (human) helicase inhibition; P46063; RECQ1 DNA unwinding, red fluorescence kinetic read; Potency, µM (highest dose often 57.3 µM), usual class: inhibitors; hit rate 0.54% among 240,000; also: nearly all actives have a fitted effect of over 30% in size
Target sequence (P46063 whole entry, looked up): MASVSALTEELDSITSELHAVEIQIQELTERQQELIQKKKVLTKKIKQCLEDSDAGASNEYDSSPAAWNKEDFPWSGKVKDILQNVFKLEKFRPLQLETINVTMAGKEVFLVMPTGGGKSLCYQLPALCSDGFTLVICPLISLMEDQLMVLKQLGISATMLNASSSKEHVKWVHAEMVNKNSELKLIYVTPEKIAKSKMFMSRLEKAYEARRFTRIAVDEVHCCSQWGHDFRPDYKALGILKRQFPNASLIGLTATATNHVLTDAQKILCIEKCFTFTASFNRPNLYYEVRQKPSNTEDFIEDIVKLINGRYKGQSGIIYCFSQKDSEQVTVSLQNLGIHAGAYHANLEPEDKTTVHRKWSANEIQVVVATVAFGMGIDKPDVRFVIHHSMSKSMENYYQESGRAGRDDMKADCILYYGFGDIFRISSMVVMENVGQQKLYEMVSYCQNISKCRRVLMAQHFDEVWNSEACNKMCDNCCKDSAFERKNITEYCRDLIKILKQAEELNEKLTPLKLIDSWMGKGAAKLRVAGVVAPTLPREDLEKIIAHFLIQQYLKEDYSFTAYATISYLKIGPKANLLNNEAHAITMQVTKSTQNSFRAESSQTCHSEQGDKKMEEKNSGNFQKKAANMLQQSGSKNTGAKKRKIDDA
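50 nM RECQ1T1 preincubated 15 min with compound in Tris pH 8.0 buffer with MgCl2, DTT, Tween-20 and 2.5 ug/ml poly(dI-dC); started with 200 nM TAMRA/BHQ-2 forked duplex and 2 mM ATP. Unwinding read as fluorescence (525/598 nm), two reads 2 h apart.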
LMNA splice mod = LMNA splicing modulation | hit rate 0.01% among 200,000 | HeLa LMNA splicing GFP/RFP minigene ratio, 48 h | Potency, µM (doses to about 46.1 µM), most hits filed as inhibitors | AID 1487; active = well fitted inhibition curve with a large enough effect in the signal ratio, with a control signal flat, not every such curve was filed as active; inconclusive = small, poorly fitted or top-dose-only effect, or effect the other way, or a change in a side signal; the % refers to the signal ratio
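S3 HeLa stable clones carrying a lamin A-EGFP splicing minigene plus DsRed2 were seeded at 600 cells/well in Opti-MEM with 2% FBS, pin-dosed and incubated 48 h at 37°C. Acumen cytometry (488 nm) gave the GFP/RFP total-intensity ratio.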
APE1 inh-1 = blocks human APE1 abasic DNA cleavage | recombinant APE1, TAMRA/BHQ-2 abasic DNA cleavage fluorescence | Potency, µM (doses to about 65.8 µM), hits mostly inhibitors | hit rate 0.35% among 350,000 | AID 2517; also: nearly all actives have a fitted effect of over 55% in size
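Measures dequenching upon AP-site incision of a 5'-TAMRA/3'-BHQ-2 THF-containing duplex, 50 nM; human APE1 0.75 nM after 15 min room-temperature exposure to compound; kinetic three-point read at one-minute spacing.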
BLM helicase inh = Bloom syndrome helicase (human) inhibition. P54132. recombinant BLM DNA unwinding, fluorescence dequenching. Potency, µM (series often up to 56.1 µM), hits mostly inhibitors. hit rate 0.2% among 350,000; also: nearly all actives have a fitted effect of over 35% in size
KAT2A inh = inhibitors of human GCN5L2 histone acetyltransferase | Q92830 | GCN5L2 HAT assay, ThioGlo1 CoA-SH fluorescence | Potency, µM (highest dose often 58.9 µM), hits mostly inhibitors | hit rate 0.21% among 390,000
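Titration-based screen in which CoA formation is detected via maleimide probe ThioGlo1 (50uM) turning fluorescent on thiol reaction; substrates H3(1-25) 75uM and acetyl-CoA 70uM, GCN5L2 20nM, 20 min incubation at room temperature.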
DNA dye displace = displaces fluorescent dye from DNA, flagging APE1 artifacts; Potency, µM (series often up to 28.5 µM), usual class: inhibitors; AID 2564; shares compounds with APE1 inh-1; DNA fluorescent dye displacement counterscreen, fluorescence; hit rate 7% among 480;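 also: loss of thiazole orange fluorescence as the dye is displaced from duplex DNA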
Endo IV inh = blocks E. coli endonuclease IV DNA cleavage. shares compounds with APE1 inh-1. Potency, µM (highest dose often 27.1 µM), actives largely listed as inhibitors. hit rate 4% among 560. E. coli Endo IV, fluorogenic AP-site DNA cleavage
APE1 inh-2 = confirmation of inhibitors of human APE1 endonuclease; shares compounds with APE1 inh-1; purified APE1, fluorogenic abasic-site DNA cleavage; AID 2572; Potency, µM (series often up to 57.1 µM), usual class: inhibitors; hit rate 44% among 750; also: nearly all actives have a fitted effect of over 30% in size
APE1 FP inh = compounds that displace a DNA probe from human APE1. Potency, µM (series often up to 28.5 µM), usual class: inhibitors. APE1 binding to TAMRA-labelled double-stranded DNA, fluorescence polarization displacement. shares compounds with APE1 inh-1. hit rate 7% among 480
Large screens that a line does not name were inactive (follow-up assays come after a bar, where shown). Unless noted, calls follow the shape of the dose curve; as a rule, active = well fitted curve in the direction sought with a large enough effect; inconclusive = small, poorly fitted or top-dose-only effect, or another doubt; inactive = no such curve, though single readings can be large; an effect the other way counts as inactive or inconclusive.

O=C(Nc1ccc2nc(-c3ccco3)c(-c3ccco3)nc2c1)N1CCCCCC1	RECQ1 helicase 5.6µM, APE1 inh-1 3.5µM, BLM helicase inh 5.6µM, KAT2A inh 14µM (no result: TDP1 block) | DNA dye displace inconclusive | Endo IV inh inconclusive | APE1 inh-2 4µM | APE1 FP inh 13µM
O=Cc1ccc(-c2ccccc2C(=O)O)o1	LMNA splice mod inconclusive, KAT2A inh inconclusive
COc1ccc(C(=O)c2ccc(CC#N)s2)cc1	TDP1 block 89µM, LMNA splice mod inconclusive | APE1 inh-2 inactive
Cc1cc(/C=C(/C#N)c2nc3ccccc3[nH]2)c(C)n1-c1cc(C(=O)O)cc(C(=O)O)c1	APE1 inh-1 inconclusive (no result: TDP1 block) | DNA dye displace inactive | Endo IV inh inactive | APE1 inh-2 inconclusive | APE1 FP inh inconclusive
N#Cc1cccc(OC2=NS(=O)(=O)c3ccccc32)c1	none (no result: RECQ1 helicase, LMNA splice mod, APE1 inh-1, BLM helicase inh, KAT2A inh)
COc1ccc(-c2nnc3ccc(SCC(=O)NCc4ccco4)nn23)cc1	TDP1 block 79µM, APE1 inh-1 inconclusive | APE1 inh-2 inactive
Cc1nc(N)sc1-c1csc(Nc2ncccn2)n1	TDP1 block 89µM, APE1 inh-1 inconclusive (no result: LMNA splice mod) | APE1 inh-2 inconclusive
COc1ccc(NS(=O)(=O)c2ccc(O)c(C(=O)OCC(=O)NC(C)C3CC4CCC3C4)c2)cc1 (configuration not stated)	APE1 inh-1 22µM (no result: TDP1 block) | DNA dye displace inconclusive | Endo IV inh inactive | APE1 inh-2 inconclusive | APE1 FP inh inconclusive
CCC(=O)N1C2=C(c3ccccc3[C@@H]1CC(=O)Nc1ccc3ccccc3c1)[C@@H]1C(=O)N(c3ccccc3)C(=O)[C@@H]1[C@H](C)C2	LMNA splice mod inconclusive (no result: KAT2A inh)
O=C(CSc1ncc(S(=O)(=O)c2ccc(Cl)cc2)c(=O)[nH]1)Nc1cccc(C(F)(F)F)c1	none (no result: RECQ1 helicase, LMNA splice mod, APE1 inh-1)
CCN(c1ccccc1)S(=O)(=O)c1cc(C(=O)OC(C)C(=O)Nc2ccc3c(c2)OCCO3)ccc1C (configuration not stated)	APE1 inh-1 11µM (no result: TDP1 block) | DNA dye displace inactive | Endo IV inh inactive | APE1 inh-2 14µM | APE1 FP inh inconclusive
O=C1c2c(O)cc(O)cc2OC(c2ccc(O)c(O)c2)C1O (configuration not stated)	APE1 inh-1 inconclusive
C#Cc1ccc([C@@H]2C=C(C(=O)OCC=C)O[C@H](OCC)[C@H]2CCCO)cc1	none (no result: LMNA splice mod)
N[C@H](C(=O)O)[C@H](Cc1ccccc1)C(=O)O	none (no result: TDP1 block, RECQ1 helicase, LMNA splice mod, APE1 inh-1, BLM helicase inh)
CCC1=NNc2cccc3c(OC)ccc1c23	APE1 inh-1 inconclusive, BLM helicase inh inconclusive (no result: TDP1 block) | DNA dye displace inconclusive | Endo IV inh inactive | APE1 inh-2 inactive | APE1 FP inh inactive
O=C1CCCC(O)=C1N=Nc1ccc(C(=O)O)cc1	TDP1 block 2.2µM, RECQ1 helicase inconclusive, APE1 inh-1 8.9µM | DNA dye displace inconclusive | Endo IV inh inactive | APE1 inh-2 10µM | APE1 FP inh inactive
CCCCC[C@H](O)/C=C/[C@@H]1[C@@H](C/C=C\CCCC(=O)OC)[C@@H](O)C[C@H]1O	TDP1 block 50.1µM | APE1 inh-2 inactive
Cc1nn(-c2ccccc2)c(C)c1C=O	none (no result: LMNA splice mod)
Cc1nn(-c2ccccc2)c(C)c1S(=O)(=O)O	TDP1 block 25.1µM (no result: LMNA splice mod) | APE1 inh-2 inconclusive

Compound activity from PubChem BioAssay.
